The term residual activity denotes the signal under treatment as a percentage of the control signal.

Assay [1] concerns the target T1, Ephrin type-A receptor 3 (Homo sapiens) (UniProt P29320).
T1 sequence (whole entry): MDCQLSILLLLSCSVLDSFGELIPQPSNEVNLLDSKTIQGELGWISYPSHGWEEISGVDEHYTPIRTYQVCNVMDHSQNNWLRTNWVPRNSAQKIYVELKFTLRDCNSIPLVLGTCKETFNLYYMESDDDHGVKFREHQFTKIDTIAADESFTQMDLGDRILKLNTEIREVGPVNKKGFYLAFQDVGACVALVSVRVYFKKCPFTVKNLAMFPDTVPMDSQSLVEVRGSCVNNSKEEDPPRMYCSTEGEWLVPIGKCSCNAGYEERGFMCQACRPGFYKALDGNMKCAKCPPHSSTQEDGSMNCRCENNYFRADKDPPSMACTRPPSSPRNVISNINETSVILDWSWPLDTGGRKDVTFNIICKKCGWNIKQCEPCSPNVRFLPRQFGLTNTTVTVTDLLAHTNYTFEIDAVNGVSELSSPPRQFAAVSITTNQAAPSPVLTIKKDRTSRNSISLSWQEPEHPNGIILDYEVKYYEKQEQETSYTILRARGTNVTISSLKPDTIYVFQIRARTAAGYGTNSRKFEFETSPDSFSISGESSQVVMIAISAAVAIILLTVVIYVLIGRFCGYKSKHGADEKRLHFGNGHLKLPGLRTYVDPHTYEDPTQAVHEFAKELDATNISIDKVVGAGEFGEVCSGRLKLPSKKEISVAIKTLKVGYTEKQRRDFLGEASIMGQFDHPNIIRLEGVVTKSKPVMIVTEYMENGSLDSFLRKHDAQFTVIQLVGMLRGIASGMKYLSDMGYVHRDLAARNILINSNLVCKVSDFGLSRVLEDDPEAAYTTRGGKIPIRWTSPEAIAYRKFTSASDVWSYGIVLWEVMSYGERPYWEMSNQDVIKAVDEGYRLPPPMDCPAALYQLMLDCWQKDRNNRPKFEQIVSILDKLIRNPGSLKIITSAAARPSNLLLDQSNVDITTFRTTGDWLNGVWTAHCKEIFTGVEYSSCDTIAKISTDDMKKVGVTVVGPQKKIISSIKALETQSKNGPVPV
As to conditions: at 10 µM.

Assay [2] has as its target Ephrin type-A receptor 4 (Homo sapiens) (UniProt P54764). As to conditions: at 1 µM.
Assay [3] has the same target. As to conditions: at 10 µM.
Assay [4] concerns the target Ephrin type-A receptor 5 (Homo sapiens) (UniProt P54756). The conditions noted are these: at 1 µM.
For assay [5] the target is unchanged. As to conditions: at 10 µM.
In assay [6] the target is Ephrin type-A receptor 7 (Homo sapiens) (UniProt Q15375). As to conditions: at 1 µM.
The target is the same in assay [7]. The conditions noted are these: at 10 µM.
For assay [8], the target named is T2, Ephrin type-A receptor 8 (Homo sapiens) (UniProt P29322).
T2 sequence (whole entry): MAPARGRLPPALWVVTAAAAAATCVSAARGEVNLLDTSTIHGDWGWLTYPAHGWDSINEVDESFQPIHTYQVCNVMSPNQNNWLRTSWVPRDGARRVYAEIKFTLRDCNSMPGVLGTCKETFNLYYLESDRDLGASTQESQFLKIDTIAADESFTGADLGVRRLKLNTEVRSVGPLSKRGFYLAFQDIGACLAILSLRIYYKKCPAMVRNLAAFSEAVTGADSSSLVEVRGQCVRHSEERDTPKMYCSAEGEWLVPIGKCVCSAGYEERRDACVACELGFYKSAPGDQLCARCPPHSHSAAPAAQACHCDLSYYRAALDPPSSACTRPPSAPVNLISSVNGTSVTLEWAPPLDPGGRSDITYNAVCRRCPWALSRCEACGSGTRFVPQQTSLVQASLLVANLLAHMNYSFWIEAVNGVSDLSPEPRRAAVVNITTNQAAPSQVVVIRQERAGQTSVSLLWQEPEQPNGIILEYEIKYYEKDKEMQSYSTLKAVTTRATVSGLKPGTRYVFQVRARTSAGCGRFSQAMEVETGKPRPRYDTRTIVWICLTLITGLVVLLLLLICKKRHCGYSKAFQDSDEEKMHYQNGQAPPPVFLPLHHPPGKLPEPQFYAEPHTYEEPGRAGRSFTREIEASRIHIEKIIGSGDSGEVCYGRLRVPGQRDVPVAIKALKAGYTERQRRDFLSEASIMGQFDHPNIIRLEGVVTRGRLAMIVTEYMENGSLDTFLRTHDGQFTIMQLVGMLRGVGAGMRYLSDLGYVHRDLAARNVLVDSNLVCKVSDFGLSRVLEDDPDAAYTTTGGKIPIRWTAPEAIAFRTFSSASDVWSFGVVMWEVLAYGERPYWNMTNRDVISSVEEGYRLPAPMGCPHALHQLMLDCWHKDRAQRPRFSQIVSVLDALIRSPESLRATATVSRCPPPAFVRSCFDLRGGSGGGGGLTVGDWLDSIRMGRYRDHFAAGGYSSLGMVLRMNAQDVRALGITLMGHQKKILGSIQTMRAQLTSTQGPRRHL
The conditions noted are these: at 1 µM.

The target in assay [9] is T2, Ephrin type-A receptor 8 (Homo sapiens). As to conditions: at 10 µM.
Assay [10] deals with T3, Ephrin type-B receptor 1 (Homo sapiens) (UniProt P54762).
T3 sequence (whole entry): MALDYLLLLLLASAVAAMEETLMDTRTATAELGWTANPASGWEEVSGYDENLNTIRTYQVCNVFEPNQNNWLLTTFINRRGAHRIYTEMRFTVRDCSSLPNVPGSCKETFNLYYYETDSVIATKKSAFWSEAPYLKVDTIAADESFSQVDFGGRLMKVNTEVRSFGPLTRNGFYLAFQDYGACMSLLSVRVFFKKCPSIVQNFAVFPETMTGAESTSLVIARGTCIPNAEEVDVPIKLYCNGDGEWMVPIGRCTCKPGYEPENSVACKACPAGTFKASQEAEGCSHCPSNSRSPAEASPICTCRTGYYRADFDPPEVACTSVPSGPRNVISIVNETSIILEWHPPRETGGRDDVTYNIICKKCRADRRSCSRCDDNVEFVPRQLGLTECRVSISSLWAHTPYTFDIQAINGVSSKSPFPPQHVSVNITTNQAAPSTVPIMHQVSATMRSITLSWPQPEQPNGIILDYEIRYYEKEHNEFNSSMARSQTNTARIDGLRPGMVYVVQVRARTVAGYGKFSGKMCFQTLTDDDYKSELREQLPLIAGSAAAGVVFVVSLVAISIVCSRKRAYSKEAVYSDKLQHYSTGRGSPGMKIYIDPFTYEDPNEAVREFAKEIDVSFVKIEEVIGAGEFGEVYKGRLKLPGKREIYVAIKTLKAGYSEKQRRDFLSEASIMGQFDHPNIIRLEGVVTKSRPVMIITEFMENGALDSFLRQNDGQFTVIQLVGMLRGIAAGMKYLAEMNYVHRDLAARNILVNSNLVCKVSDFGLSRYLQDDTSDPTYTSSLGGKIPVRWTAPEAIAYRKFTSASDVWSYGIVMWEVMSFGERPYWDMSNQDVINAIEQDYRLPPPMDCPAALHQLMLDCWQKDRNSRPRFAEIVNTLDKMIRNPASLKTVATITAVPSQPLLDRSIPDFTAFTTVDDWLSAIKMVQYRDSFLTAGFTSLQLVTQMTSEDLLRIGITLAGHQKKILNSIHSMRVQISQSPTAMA
As to conditions: at 1 µM.

Ephrin type-A receptor 4 (Homo sapiens), sequence (P54764 whole entry): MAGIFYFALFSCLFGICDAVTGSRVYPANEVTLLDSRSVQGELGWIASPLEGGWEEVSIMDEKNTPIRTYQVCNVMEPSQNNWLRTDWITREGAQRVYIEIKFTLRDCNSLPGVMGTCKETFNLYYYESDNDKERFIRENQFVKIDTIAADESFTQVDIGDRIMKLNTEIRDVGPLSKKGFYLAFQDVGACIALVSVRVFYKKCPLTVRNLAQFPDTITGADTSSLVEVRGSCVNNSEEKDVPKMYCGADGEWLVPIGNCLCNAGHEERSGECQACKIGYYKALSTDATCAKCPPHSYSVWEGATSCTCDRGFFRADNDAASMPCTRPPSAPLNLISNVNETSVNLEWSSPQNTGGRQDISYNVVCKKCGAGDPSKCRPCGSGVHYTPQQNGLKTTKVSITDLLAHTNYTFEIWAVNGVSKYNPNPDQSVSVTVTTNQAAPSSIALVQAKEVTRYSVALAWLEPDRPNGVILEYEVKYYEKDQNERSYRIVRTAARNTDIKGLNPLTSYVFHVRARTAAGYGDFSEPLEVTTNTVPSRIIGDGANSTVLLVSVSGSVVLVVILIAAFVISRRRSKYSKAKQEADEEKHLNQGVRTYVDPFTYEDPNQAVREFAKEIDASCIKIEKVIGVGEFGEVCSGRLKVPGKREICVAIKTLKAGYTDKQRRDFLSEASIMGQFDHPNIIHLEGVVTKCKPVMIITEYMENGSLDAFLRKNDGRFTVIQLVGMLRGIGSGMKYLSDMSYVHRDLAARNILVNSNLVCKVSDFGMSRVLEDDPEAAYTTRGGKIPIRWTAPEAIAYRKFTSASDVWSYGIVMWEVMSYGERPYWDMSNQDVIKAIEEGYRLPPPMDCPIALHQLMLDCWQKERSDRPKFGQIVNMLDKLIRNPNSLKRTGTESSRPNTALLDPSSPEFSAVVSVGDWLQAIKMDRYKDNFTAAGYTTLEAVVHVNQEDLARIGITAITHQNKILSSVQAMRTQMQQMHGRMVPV
Ephrin type-A receptor 7 (Homo sapiens), sequence (Q15375 28-998 limits assumed): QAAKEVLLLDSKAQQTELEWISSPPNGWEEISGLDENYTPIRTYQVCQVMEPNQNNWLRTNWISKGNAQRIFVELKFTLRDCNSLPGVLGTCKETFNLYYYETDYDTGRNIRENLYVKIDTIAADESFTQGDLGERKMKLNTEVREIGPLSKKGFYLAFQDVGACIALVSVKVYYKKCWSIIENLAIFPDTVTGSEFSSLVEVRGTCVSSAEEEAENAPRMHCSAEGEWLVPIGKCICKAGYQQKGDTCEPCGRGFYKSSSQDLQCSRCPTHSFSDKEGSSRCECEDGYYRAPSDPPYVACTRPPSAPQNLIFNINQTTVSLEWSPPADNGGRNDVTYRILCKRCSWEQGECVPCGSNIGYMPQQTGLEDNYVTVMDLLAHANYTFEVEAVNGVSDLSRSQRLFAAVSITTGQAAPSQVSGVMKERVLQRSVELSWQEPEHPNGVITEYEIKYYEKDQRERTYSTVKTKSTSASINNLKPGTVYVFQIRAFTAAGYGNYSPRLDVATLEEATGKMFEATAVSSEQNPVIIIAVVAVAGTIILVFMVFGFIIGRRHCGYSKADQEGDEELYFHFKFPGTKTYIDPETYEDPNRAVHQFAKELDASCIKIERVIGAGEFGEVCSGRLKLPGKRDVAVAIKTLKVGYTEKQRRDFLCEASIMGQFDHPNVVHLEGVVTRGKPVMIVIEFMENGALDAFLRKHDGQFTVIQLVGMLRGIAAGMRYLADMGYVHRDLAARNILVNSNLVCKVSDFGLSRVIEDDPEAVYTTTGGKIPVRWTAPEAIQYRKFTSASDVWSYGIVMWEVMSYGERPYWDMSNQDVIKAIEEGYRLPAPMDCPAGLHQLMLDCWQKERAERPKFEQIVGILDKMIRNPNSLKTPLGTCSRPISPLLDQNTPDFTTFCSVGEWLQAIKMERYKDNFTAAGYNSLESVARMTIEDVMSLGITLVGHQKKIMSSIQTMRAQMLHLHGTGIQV
Ephrin type-A receptor 5 (Homo sapiens), sequence (P54756 whole entry): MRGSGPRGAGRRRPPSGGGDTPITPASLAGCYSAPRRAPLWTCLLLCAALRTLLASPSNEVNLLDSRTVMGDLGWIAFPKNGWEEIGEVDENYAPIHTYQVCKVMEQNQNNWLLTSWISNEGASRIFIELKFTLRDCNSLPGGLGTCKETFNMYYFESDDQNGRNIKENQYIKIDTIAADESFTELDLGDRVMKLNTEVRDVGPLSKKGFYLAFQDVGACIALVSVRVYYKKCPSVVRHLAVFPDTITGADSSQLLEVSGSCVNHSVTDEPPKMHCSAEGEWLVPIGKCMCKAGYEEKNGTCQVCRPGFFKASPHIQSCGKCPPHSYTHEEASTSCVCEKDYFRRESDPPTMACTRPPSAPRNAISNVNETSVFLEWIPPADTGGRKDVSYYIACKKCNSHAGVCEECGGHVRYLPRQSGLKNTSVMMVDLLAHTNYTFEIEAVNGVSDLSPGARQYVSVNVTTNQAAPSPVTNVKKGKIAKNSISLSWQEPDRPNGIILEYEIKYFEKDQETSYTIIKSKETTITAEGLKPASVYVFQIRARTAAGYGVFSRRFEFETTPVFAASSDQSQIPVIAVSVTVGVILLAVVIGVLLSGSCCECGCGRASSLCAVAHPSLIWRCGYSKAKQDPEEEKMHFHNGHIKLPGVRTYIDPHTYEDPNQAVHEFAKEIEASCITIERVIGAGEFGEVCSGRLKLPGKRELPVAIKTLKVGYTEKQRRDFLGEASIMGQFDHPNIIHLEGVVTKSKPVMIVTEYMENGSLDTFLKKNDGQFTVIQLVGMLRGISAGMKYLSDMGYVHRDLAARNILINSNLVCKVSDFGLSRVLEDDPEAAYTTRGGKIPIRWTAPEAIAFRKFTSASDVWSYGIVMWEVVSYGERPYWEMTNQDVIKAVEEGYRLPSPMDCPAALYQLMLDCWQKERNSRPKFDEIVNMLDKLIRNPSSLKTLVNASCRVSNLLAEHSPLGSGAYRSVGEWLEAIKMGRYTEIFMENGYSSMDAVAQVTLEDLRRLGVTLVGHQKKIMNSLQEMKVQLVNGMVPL

As for `CNc1cc2c(Nc3cccc(Br)c3)ncnc2cn1`, the residual activity in assay [1] was determined as 78%; in assay [2], 105%; in [3], 95%; in assay [4], 103%; in assay [5] it was 92%; in assay [6], 90%. Also, the residual activity in assay [7] turned out to be 54%; in assay [8] it was 98%; in assay [9], 69%; in [10], 93%.

The values above are taken from ChEMBL document CHEMBL2218924, “A broad activity screen in support of a chemogenomic map for kinase signalling research and drug discovery” (Biochem J, 2013).
